Screening results from PubChem.
Sampled rows, rich in hits. Any-hit rate of the full collection: about 4.8%.
DAX1 inh-1 = DAX1 (NR0B1) inhibitors on StAR promoter, primary screen, cell-based, luminescence, SF-1 (NR5A1), full-length DAX-1; HEK293T StAR-luciferase reporter, SF-1/DAX-1 repression relief; inhibition, % at 6.8 µM; actives 1.1% (n = 370,000); AID 652010, 2013;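 active = inhibition above the mean over all tested compounds plus 3 SD, cut at about 3.6% in these data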;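 note: higher inhibition means more luminescence from relief of DAX-1 repression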
SMARCA2 act = SMARCA2 (BRM) function activators, primary screen, cell-based, luminescence, high throughput | MG213 cells, MMTV-luciferase reporter, dexamethasone, overnight | activation, % at 9.1 µM | AID 652017, 2013 | actives 1% (n = 370,000); in the data active = activation above about 7.8%
ssDAF12 agonist = S. stercoralis DAF-12 nuclear receptor activators, primary screen, cell-based, luminescence, HEK293, GRIP1 co-expression, lit1-tk-luc | Nuclear hormone receptor DAF-12 (Strongyloides stercoralis) | HEK293 ssDAF-12/GRIP1 lit1-tk-luc reporter; % of 3 µM dafachronic acid response | activation, % at 6.8 µM | actives 1% (n = 370,000) | AID 652126, 2013;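 active = activation above the mean over all tested compounds plus 3 SD, cut at about 0.9% in these data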
hcDAF12 agonist = H. contortus DAF-12 nuclear receptor activators, primary screen, cell-based, luminescence, HEK293, lit1-tk-luc reporter. HEK293 hcDAF-12 lit1-tk-luc reporter; 0% DMSO, 100% Δ7-dafachronic acid. activation, % at 6.8 µM. actives 1.4% (n = 370,000). AID 652067, 2013;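 active = activation above the mean of all tested compounds plus 3 SD, cut at about 5.5% in these data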
hgDAF12 agonist = H. glycines DAF-12 receptor agonists, primary screen, cell-based, luminescence, HEK293, GAL4 fusion, UAS-luciferase; actives 1.8% (n = 370,000); HEK293 GAL4-hgDAF12 UAS-luciferase reporter, agonist luminescence; normalized to butyrate control; Nuclear hormone receptor DAF-12 (Heterodera glycines), GAL4 fusion; AID 687014, 2013; activation, % at 6.8 µM;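 active = activation above a cutoff set at the mean of all screened compounds plus 3 SD, cut at about 10% in these data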
DAX1 inh-2 = DAX1 (NR0B1) inhibitors, primary screen, cell-based, HEK293, Gal4-DAX1, luciferase luminescence. HEK293 Gal4-DAX1 luciferase reporter. Nuclear receptor subfamily 0 group B member 1 (Homo sapiens), P51843. AID 504766, 2011. actives 0.99% (n = 340,000). inhibition, % at 6.75 µM;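 active = inhibition above the mean over all tested compounds plus 3 SD, cut at about 4.2% in these data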;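 note: inhibition shows as a rise in luminescence from relieved DAX1 repression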
Target sequence (P51843 207-470 limits assumed): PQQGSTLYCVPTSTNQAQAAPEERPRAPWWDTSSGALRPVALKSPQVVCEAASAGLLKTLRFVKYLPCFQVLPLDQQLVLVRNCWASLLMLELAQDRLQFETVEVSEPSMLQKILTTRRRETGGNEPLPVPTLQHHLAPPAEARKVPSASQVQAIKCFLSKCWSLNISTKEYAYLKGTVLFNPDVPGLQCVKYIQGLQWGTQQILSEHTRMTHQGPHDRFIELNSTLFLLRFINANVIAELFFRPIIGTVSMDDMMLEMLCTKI
Of the large screens only hits and unclear results are named; the others gave an inactive call.

C[C@@H]1C(=O)N2N=Cc3ccccc3[C@H]2N2N=Cc3ccccc3[C@@H]12	none (no result: DAX1 inh-2)
Cn1c(=O)c2c(nc(NCC(O)CO)n2CCc2ccccc2)n(C)c1=O (centres undefined)	DAX1 inh-2 5.4
CNc1cc([N+](=O)[O-])ccc1N/C=C/C(=O)c1ccc2c(c1)OCO2	none
Cc1cc(Cl)ccc1OCCn1cncn1	hcDAF12 agonist 6.0
COc1ccc(O)c(-c2cc(C(F)(F)C(F)F)nc(-c3ccccc3)n2)c1	none
CCCC(=O)Nc1cc(C(F)(F)F)ccc1N1CCOCC1	none
CCOC(=O)c1[nH]cnc1C(=O)Nc1cccc(N)n1	none
O=C1c2cccc3c([N+](=O)[O-])ccc(c23)C(=O)N1O	none
O=C(CCc1ccccc1)NC1CCSC1=O (centres undefined)	none
CN(C)N1C(=O)CC(N2CCCC2)C1=O (centres undefined)	none
CC1=C(C(=O)Nc2ccccc2C(=O)NC2CCCCC2C)SCCO1 (centres undefined)	none
CCCCNC(=O)CSc1nc2ccsc2c(=O)n1CCCC(=O)NCCc1ccc(S(N)(=O)=O)cc1	DAX1 inh-2 6.1
COCc1cc(C)nc2sc(C(=O)N3CCCC3)c(N)c12	none
CC(SC(=S)N(C)Cc1cccs1)C(=O)O (centres undefined)	none
CCNc1nc(-c2cc(C)n(Cc3ccco3)c2C)cs1	DAX1 inh-2 5.0
Brc1ccc2nc(-c3ccco3)c(Cc3ccsc3)n2c1	ssDAF12 agonist 1.0 (no result: DAX1 inh-2)
CC(C)(C)c1cc(NCCCn2ccnc2)n2ncc(-c3ccccc3)c2n1	hgDAF12 agonist 12 (no result: DAX1 inh-2)
CN1CCN(S(=O)(=O)c2cccc(C(=O)NCCOc3ccccc3)c2)CC1	none
CN(CC(=O)Nc1ccc(F)cc1)C(=O)CSc1nncs1	DAX1 inh-1 3.9
O=C(Nc1ccc(S(=O)(=O)N2CCOCC2)cc1)C1CC1	none
COc1cc(-c2cnc3c(NC=O)cc(-c4ccccc4Cl)cn23)cc(OC)c1OC	DAX1 inh-1 4.2 (no result: DAX1 inh-2)
COc1cccc(C2CC(c3cccs3)=NN2C(=O)CSc2nc3c(cnn3-c3ccc(F)cc3)c(=O)[nH]2)c1OC (centres undefined)	none (no result: DAX1 inh-1, SMARCA2 act, ssDAF12 agonist, hcDAF12 agonist, hgDAF12 agonist)
c1ccc(COc2ccc3nocc3c2)cc1	hgDAF12 agonist 11
O=C(CN1CCOc2ccccc21)NC1CCCCCCC1	hcDAF12 agonist 5.8, DAX1 inh-2 4.8
COc1ccc(-c2nc(-c3ccc(Br)o3)no2)cc1OC	none
O=c1c2cc3cc(Cl)ccc3nc2ncn1CCc1c[nH]c2ccccc12	ssDAF12 agonist 1.5 (no result: DAX1 inh-2)
C=CCN(C(=O)c1ccccc1)C1CCS(=O)(=O)C1 (centres undefined)	none
C=CCn1c(C)cc(C(=O)COC(=O)c2ccc(N)c([N+](=O)[O-])c2)c1C	hgDAF12 agonist 12
COc1ccc(-c2ccc(SCC(=O)NC3CCCC3)nn2)cc1	DAX1 inh-2 4.4
Cc1noc(C)c1-c1ccc(C(=O)Nc2ccc(C(C)C)cc2)c2occc12	none (no result: DAX1 inh-2)
O=S(=O)(NCC(c1cccnc1)N1CCN(c2ccccc2F)CC1)c1cccs1 (centres undefined)	none
CC(/C=N/NC(=O)c1ccccc1C)=C\c1ccccc1	none (no result: DAX1 inh-2)
CCOC(=O)c1sc(NC(=O)c2ccco2)nc1-c1ccccc1	SMARCA2 act 7.9
CN1CCC(N[C@@H](Cc2c[nH]c3ccccc23)C(=O)NCCCc2ccccc2)(C(=O)NCCc2c[nH]c3ccccc23)CC1	hcDAF12 agonist 6.3 (no result: DAX1 inh-1, SMARCA2 act, DAX1 inh-2)
CCOC(=O)Nc1ccc(S(=O)(=O)NCCCN2CCOCC2)cc1	none
Cc1noc(C)c1C(=O)OCC(=O)/C=C1/N(C)c2ccccc2C1(C)C	DAX1 inh-2 5.9
COc1ccc(C2c3c(ccc4ccccc34)Oc3ncn4nc(-c5ccco5)nc4c32)cc1OC (centres undefined)	none
CC1=NN(C(N)=S)C(=O)C1N=Nc1cccc([N+](=O)[O-])c1 (centres undefined)	DAX1 inh-2 6.8
CC(C)(C)C(=O)OCc1nc(-c2ccc(F)cc2)cs1	SMARCA2 act 7.9
COc1ccc(C(=O)Nc2ccc(NC(=O)c3ccccc3F)cn2)cc1	none
C/C(=N\NC(=O)COc1ccc([N+](=O)[O-])cc1)c1ccco1	none
Cc1cccc(NC(=O)CN2CCN(C(=O)c3ccc(-c4nc5ccccc5s4)o3)CC2)c1C	DAX1 inh-1 4.0
Cc1ccc(Cl)cc1N(CC(=O)Nc1cccc(N(C)S(C)(=O)=O)c1)S(C)(=O)=O	ssDAF12 agonist 1.1
O=C(COC(=O)c1ccc2ccccc2n1)NCc1ccccc1	DAX1 inh-2 4.9
CCCNC(=O)C(=O)Nc1ccc2c(c1)N(S(=O)(=O)c1cccs1)CCC2	none
COc1ccc(/C=N/N2CCOCC2)cc1COc1ccc(F)cc1	none
COc1ccc(NC(=O)c2ccccc2F)cc1Cl	hgDAF12 agonist 11.2
O=C(NCCc1ccccc1)c1[nH]c(C(F)(F)F)nc1-c1ccccc1	ssDAF12 agonist 1.2 (no result: DAX1 inh-2)
CCOC(=O)/C(=N\Nc1ccc(OC)cc1)c1csc(Nc2ccccc2)n1	SMARCA2 act 7.8
CC(=O)Nc1cc2c(cc1Cl)Cc1cc(Cl)ccc1-2	none
CC(NC(=O)C1CCC(CNc2c(N3CCCCC3)c(=O)c2=O)CC1)c1ccccc1 (centres undefined)	DAX1 inh-2 5.8
CCCOc1cccc(-c2nc3ccccc3c(=O)o2)c1	hgDAF12 agonist 10.7
O=C(Nc1ccon1)c1cnc2sccn2c1=O	none
CC1=C(Sc2ccccn2)C(=O)NC(C)(C)C1	none
CCC(=O)Nc1ccc(/C(C)=N\NC(=O)c2ccc(C)s2)cc1	none
Cc1ccccc1NC(=O)CSc1nc2ccccc2o1	hgDAF12 agonist 11
CC(Sc1ccccc1)C(=O)N1CCN(S(=O)(=O)c2cccc(Br)c2)CC1 (centres undefined)	none
Cc1cccc(N2C(=O)c3cccc(Oc4ccc(Cl)cc4)c3C2=O)c1	DAX1 inh-2 5.2
CCOc1ccc(C(=O)Oc2ccc(NC(C)=O)cc2)cc1	none (no result: DAX1 inh-2)
